For 21 molecules, Potency and outcome results are on record in PubChem BioAssay (NCATS).

Assay [1] is described as follows: Counterscreen for APE1 Inhibitors: Fluorescent Dye Displacement Validation Assay (AID 1707). Put shortly: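 Endpoint fluorescence read at 480 nm excitation / 540 nm emission; DNA-binding compounds lower signal by displacing 250 nM Thiazole Orange from 50 nM dsDNA containing a tetrahydrofuran abasic site, Tris-HCl pH7.5 buffer with NaCl and MgCl2.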
In general terms: A counterscreen serves to expose hits that act by an unwanted route or on another target.

Assay [2] in a line: qHTS for differential inhibitors of proliferation of Plasmodium falciparum line 7G8 (AID 1815).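 Also: parasite growth measured after three days of incubation.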 Also: potency is read from the fitted curve at half-maximal effect. Background: In qHTS, concentration-response curves come from the screen itself.
Assay [3] is described as follows: qHTS for differential inhibitors of proliferation of Plasmodium falciparum line GB4 (AID 1816).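 Also: parasite growth measured after 72 h incubation.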 Also: potency is read from the fitted curve at half-maximal effect. Particulars: Potency: Plasmodium falciparum GB4 proliferation inhibition.
Assay [4] in a line: qHTS for differential inhibitors of proliferation of Plasmodium falciparum line 3D7 (AID 1876). Also: potency is read from the fitted curve at half-maximal effect.
Assay [5] addresses Alpha-galactosidase A (Homo sapiens) (UniProt P06280). In words: Counterscreen for Glucocerebrosidase Inhibitors: qHTS Assay for Human alpha-Galactosidase at pH 4.5 (AID 992). Put shortly: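 Fluorogenic 4-MU alpha-D-galactoside (80 uM) hydrolysis, 2 nM enzyme, pH 4.5 citrate buffer + 0.005% Tween-20; 20 min RT; NaOH/glycine pH 10 stop; Ex365/Em440. Compounds titrated 0.7 nM–77 uM; Hill-equation AC50.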

Assay [6] has as its target alpha-glucosidase (Oryza sativa, rice) (UniProt Q653V4). In words: Counterscreen for Glucocerebrosidase Inhibitors: qHTS Assay for Rice alpha-Glucosidase at pH 5.0 (AID 997). The essentials:
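Endpoint fluorogenic assay at pH 5.0: compounds (0.7 nM to 77 uM) titrated against 4 nM rice enzyme and 400 uM 4-MU-alpha-glucoside for 20 min at room temperature; NaOH/glycine stop, read ex 365/em 440 nm, Hill-fitted AC50.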

In assay [7] the target is DNA repair nuclease/redox regulator APEX1 (Homo sapiens) (UniProt P27695). In words: qHTS Validation Assay for Inhibitors of the Human Apurinic/apyrimidinic Endonuclease 1 (APE1) (AID 1705; also: potency is read from the fitted curve at half-maximal effect). Put shortly:
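Substrate: 50 nM final fluorophore/quencher THF-abasic duplex. Enzyme preincubated with compounds 15 min, RT. Progress derived from fluorescence difference, third minus first kinetic read.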

Assay [8] addresses Endonuclease 4 (Escherichia coli (strain K12)) (UniProt P0A6C1). In words: Counterscreen for APE1 Inhibitors: qHTS Validation Assay for Inhibitors of Endonuclease IV (AID 1708). Put shortly:
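Read-out: fluorescence rise (ex 525/em 598 nm) from incision of a TAMRA/BHQ-2 double-stranded THF abasic-site substrate (50 nM), measured kinetically; third-minus-first read difference gave reaction progress. Enzyme 2 nM.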

Each structure is given as a SMILES string. Records with an inconclusive call do not appear. The source made the active and inactive calls. Calls follow the shape of the dose curve; as a rule, active = well fitted curve in the direction sought with a large enough effect; inconclusive = small, poorly fitted or top-dose-only effect, or another doubt; inactive = no such curve, though single readings can be large; an effect the other way counts as inactive or inconclusive. Residues, ends and D or L forms follow the SMILES beside them. *: point of attachment. Cbz = O=C(OCc1ccccc1)*

Sequence of Alpha-galactosidase A (Homo sapiens) (P06280 whole entry, looked up): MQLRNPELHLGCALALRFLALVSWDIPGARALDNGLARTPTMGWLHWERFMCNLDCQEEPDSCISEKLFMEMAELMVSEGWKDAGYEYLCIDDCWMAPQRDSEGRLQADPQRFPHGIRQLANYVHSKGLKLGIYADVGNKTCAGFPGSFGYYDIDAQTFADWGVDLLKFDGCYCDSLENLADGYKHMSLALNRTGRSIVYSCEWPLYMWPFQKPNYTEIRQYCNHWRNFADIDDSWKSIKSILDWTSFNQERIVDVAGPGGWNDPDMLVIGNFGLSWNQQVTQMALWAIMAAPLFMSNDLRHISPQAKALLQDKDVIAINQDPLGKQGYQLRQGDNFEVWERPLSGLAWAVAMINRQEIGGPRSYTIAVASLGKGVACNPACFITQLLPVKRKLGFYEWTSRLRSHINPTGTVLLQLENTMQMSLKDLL
Sequence of DNA repair nuclease/redox regulator APEX1 (Homo sapiens) (P27695 whole entry, looked up): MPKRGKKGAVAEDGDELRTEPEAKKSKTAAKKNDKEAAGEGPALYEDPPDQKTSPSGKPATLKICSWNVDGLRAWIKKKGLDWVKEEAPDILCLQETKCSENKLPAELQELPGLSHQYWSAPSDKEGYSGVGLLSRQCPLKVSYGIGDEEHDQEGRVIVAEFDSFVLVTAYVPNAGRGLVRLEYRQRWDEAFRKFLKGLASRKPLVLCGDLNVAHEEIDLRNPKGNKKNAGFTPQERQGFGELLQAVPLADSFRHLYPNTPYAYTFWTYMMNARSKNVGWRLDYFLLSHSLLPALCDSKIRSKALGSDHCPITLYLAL

With `COc1ccc2c(c1)CCC1C2CC[C@@]2(C)C1CC[C@@H]2NCCCCCCN1C(=O)C=CC1=O` (stereo partly specified), the Potency result in assay [1], in assay [2], in assay [3] and in assay [4] was “inactive” in each case.
Take `Nc1ncnc2c1ncn2C1CCCC1`: the molecule was classed as inactive in assay [5] and in assay [6]. The Potency entry in assay [7], in assay [1], in assay [8] and in assay [2] was “inactive” throughout.
For the molecule `O=C(O)c1ccccc1Nc1cccc(OCc2ccc3ccccc3n2)c1`, the call in assay [5] and in assay [6] was inactive. The Potency entry in assay [7], in assay [1], in assay [8] and in assay [4] was “inactive” each time.
In the case of `CCCCCCCC/C=C\CCCCCCCC(=O)NCCc1ccc(O)c(O)c1`, the result in assay [5] and in assay [6] was inactive. The Potency result in assay [7] was “inactive”. Further, the Potency was 7.08 µM (active) in assay [2], 11.2 µM (active) in assay [3] and 8.91 µM (active) in assay [4].
As to `S=C(S)N1CCCC1`, the outcome in assay [5] and in assay [6] was inactive. Besides, the Potency result in assay [7], in assay [1] and in assay [8] was “inactive” in each case.
Take `[N-]=[N+]=Nc1ccc(C(=O)CSC[C@H](NC(=O)CC[C@H](N)C(=O)O)C(=O)NCC(=O)O)cc1`: the Potency in assay [7] is 20 µM (active). Also, the Potency result in assay [1], in assay [2] and in assay [4] was “inactive” throughout.
Take `O=C(N[C@@H](Cc1ccccc1)C(=O)CCl)OCc1ccccc1`: the outcome in assay [5] and in assay [6] was inactive. The Potency result in assay [1] is “inactive”. Also, the Potency was 8.91 µM (active) in assay [2], 10 µM (active) in assay [3] and 11.2 µM (active) in assay [4].
`C[C@@]1(C2CCCC2)Cc2cc(OCC(=O)O)c(Cl)c(Cl)c2C1=O`: the Potency result in assay [7], in assay [1], in assay [8], in assay [2], in assay [3] and in assay [4] was “inactive” in each case.
Take `CCCCC[C@H](CC(=O)NO)C(=O)N[C@H](C(=O)N1CCC[C@H]1CO)C(C)C`: the Potency entry in assay [7], in assay [1] and in assay [8] was “inactive” throughout. The Potency was 2.24 µM (active) in assay [2], 2 µM (active) in assay [3] and 1.78 µM (active) in assay [4].
With `O=c1ccc2c(OCCCCc3ccccc3)c3ccoc3cc2o1`, the call in assay [5] and in assay [6] was inactive. Also, the Potency entry in assay [7] and in assay [1] was “inactive” each time. Besides, the Potency in assay [3] is 11.2 µM (active).
Regarding `O=C1Cc2c([nH]c3ccc(Br)cc23)-c2ccccc2N1`, the call in assay [5] and in assay [6] was inactive. Also, the Potency result in assay [7] and in assay [1] was “inactive” each time. The results for the Potency in assay [2], in assay [3] and in assay [4] were 8.91 µM (active), 10 µM (active) and 11.2 µM (active), respectively.
For the molecule `C=C1C(=O)O[C@@H]2[C@H]3O[C@]3(C)CCC=C(C)CC[C@@H]12`, the Potency result in assay [7] and in assay [1] was “inactive” throughout. In addition, the Potency in assay [2] is 11.2 µM (active).
For `CC(C)[C@H](NC(=O)OCc1ccccc1)C(=O)N[C@H](C=O)Cc1ccccc1` (Cbz-Val-Phe-aldehyde), the outcome in assay [5] and in assay [6] was inactive. Besides, the Potency result in assay [7], in assay [1] and in assay [8] was “inactive” each time. Also, the Potency in assay [2] is 7.08 µM (active); in assay [3], 4.47 µM (active); in assay [4], 2.82 µM (active).
With `COc1cc([C@@H]2c3cc4c(cc3[C@H](O)C3COC(=O)[C@@H]32)OCO4)cc(OC)c1OC` (stereo partly specified), the Potency result in assay [1] was “inactive”.
On to `CC(/C=C/c1cccc(Oc2ccc(F)cc2)c1)N(O)C(N)=O` (stereo unspecified), for which the Potency result in assay [7], in assay [1] and in assay [8] was “inactive” in each case.
Take `CC(C)(C)NCC(O)COc1cccc2[nH]c(=O)[nH]c12` (stereo unspecified): the Potency result in assay [7], in assay [1], in assay [8], in assay [2], in assay [3] and in assay [4] was “inactive” throughout.
Regarding `NC(N)=N[C@@H](CCC(=O)O)C(=O)O`, the Potency entry in assay [7], in assay [1], in assay [8], in assay [2], in assay [3] and in assay [4] was “inactive” throughout.
As for `NC(=Nc1ccccc1)NC(=O)c1nc(Cl)c(N)nc1N`, the result in assay [5] and in assay [6] was inactive. In addition, the Potency result in assay [7] and in assay [1] was “inactive” in each case. In addition, the Potency was 8.91 µM (active) in assay [2], 12.6 µM (active) in assay [3] and 3.55 µM (active) in assay [4].
Take `Fc1ccc(CN(C2=NCCN2)c2c(Cl)cccc2Cl)cc1`: the outcome in assay [5] and in assay [6] was inactive. Besides, the Potency entry in assay [7], in assay [1] and in assay [8] was “inactive” in each case. The values for the Potency in assay [2], in assay [3] and in assay [4] were 6.31 µM (active), 5.62 µM (active) and 11.2 µM (active), respectively.
In the case of `CCC1(O)CC2CN(CCc3c([nH]c4ccccc34)[C@@](C(=O)OC)(c3cc4c(cc3OC)N(C)C3[C@]45CCN4CC=C[C@@](CC)([C@@H](OC(C)=O)[C@]3(O)C(=O)OC)[C@H]45)C2)C1` (stereo partly specified), the Potency result in assay [7], in assay [1] and in assay [8] was “inactive” in each case. The Potency is 1.12 µM (active) in assay [2], 2.51 µM (active) in assay [3] and 0.631 µM (active) in assay [4].
Turning to `N=C(N)c1ccc(OCCCCCOc2ccc(C(=N)N)cc2)cc1` (tested in a mixture with another compound), the molecule was called inactive in assay [5] and in assay [6]. The Potency entry in assay [1] and in assay [8] was “inactive” each time. In addition, the Potency was 0.282 µM (active) in assay [2], 0.251 µM (active) in assay [3] and 0.0891 µM (active) in assay [4].
